Data published in the supplement of paper PMC3334620.
In all, about 33,000 sequences were measured (“E-score (-0.5 to 0.5)”: median about -0.012, highest 2% from about 0.27 on). For the sample, the highest values were picked, then their nearest neighbours and some sequences at random.

target: T1, Vhr1 (UniProt P40522); assay: PBM E-score (8-mer binding enrichment) (E-score (-0.5 to 0.5)); higher = stronger / more preferred TF binding; conditions: protein concentration: 200 nM; construct: GST-full length
T1 sequence: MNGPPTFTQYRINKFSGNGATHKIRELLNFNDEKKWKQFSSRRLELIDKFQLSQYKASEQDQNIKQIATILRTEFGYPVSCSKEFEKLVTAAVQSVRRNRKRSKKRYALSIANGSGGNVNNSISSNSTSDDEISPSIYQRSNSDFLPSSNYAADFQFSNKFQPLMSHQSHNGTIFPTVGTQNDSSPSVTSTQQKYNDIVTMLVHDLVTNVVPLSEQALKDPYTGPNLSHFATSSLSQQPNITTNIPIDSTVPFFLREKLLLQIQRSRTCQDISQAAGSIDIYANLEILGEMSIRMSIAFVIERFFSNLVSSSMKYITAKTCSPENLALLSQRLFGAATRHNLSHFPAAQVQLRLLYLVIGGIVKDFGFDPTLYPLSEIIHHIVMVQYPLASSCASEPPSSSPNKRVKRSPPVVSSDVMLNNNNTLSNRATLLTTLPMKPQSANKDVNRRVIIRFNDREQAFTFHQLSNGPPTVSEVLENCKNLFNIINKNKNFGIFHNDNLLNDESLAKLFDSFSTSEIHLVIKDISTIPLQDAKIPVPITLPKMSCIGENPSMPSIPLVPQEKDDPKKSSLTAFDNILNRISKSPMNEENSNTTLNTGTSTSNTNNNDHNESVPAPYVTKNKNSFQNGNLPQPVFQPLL
Method: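 Universal 'all 10-mer' protein binding microarrays (Agilent AMADID 015681) probed with GST-tagged S. cerevisiae TFs (full-length or DBD) made by in vitro transcription/translation (PURExpress), about 100-200 nM. Bound TF was detected with fluorescent anti-GST. Each ungapped 8-mer (which stands for itself and its reverse complement) is scored by the PBM enrichment score (E-score), a modified Wilcoxon-Mann-Whitney statistic from -0.5 to +0.5, computed with the Universal PBM Analysis Suite. Scale: above 0.35 generally sequence-specific binding.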

| Sequence | PBM E-score |
| --- | --- |
| AGACTCCA | 0.133 |
| AGGGTCAG | -0.161 |
| CCGCCAAC | 0.163 |
| GACCACGC | 0.148 |
| GAGTCTGC | -0.0315 |
| CTTTAACC | -0.127 |
| TCACACCA | 0.17 |
| ATTGAGTC | 0.387 |
| CGGGTCAG | 0.204 |
| ATCATGCA | 0.192 |
| CATACATA | 0.238 |
| AAACCACG | -0.079 |
| AGGTGTGC | 0.163 |
| GTTCTAAA | -0.164 |
| AGAGCGCT | -0.249 |
| TACCAACA | 0.145 |
| AGTCGCTG | 0.216 |
| GCGAGTCA | 0.455 |
| TCCTGACA | 0.107 |
| TGATGGAA | 0.0625 |
| AATATATA | 0.157 |
| AACTTTTG | -0.205 |

| Sequence | PBM E-score |
| --- | --- |
| TATCATGA | 0.189 |
| ATATATCC | 0.273 |
| TAGTCGCA | 0.309 |
| CAGATTCA | -0.232 |
| GGTGAGGA | 0.00616 |
| GGCAAGAC | -0.138 |
| CGGAATCA | 0.412 |
| CTTAGTCA | 0.376 |
| GAGAAAGA | -0.167 |
| ACGACTCC | 0.366 |
| CCCAATAG | -0.0738 |
| AATCACTG | 0.374 |
| ATAGGAGA | -0.00333 |
| CTGCACAA | -0.0636 |
| GACCCATA | 0.251 |
| AAATAATT | 0.0111 |
| AATCACTA | 0.267 |
| ATGTCATA | 0.106 |
| CGGAGTGC | 0.139 |
| CCTTGAGA | -0.0758 |
| ATCCTCCC | -0.107 |
| AGGAGGGA | -0.101 |

| Sequence | PBM E-score |
| --- | --- |
| GGGACTCA | 0.261 |
| GATTCGCA | 0.276 |
| CCCGCGGA | -0.0501 |
| GAAGATAC | 0.00993 |
| CAAGTAAG | -0.123 |
| ACTACAAG | -0.00586 |
| ATATATAA | 0.247 |
| GAATCAAC | 0.247 |
| ATTACTCG | 0.198 |
| ACTATGTG | 0.292 |
| TGACTCCA | 0.48 |
| CCGCGCGC | 0.258 |
| ATTGTTCC | 0.127 |
| CGAAACCC | -0.0543 |
| ATATGGAA | 0.178 |
| TACACACA | 0.268 |
| ACGCCCCA | 0.112 |
| CTGAGTAC | 0.175 |
| ACTCTCAG | -0.0997 |
| GACTATCA | 0.0818 |
| AATCACTC | 0.115 |
| AAGAGTTG | -0.154 |

| Sequence | PBM E-score |
| --- | --- |
| GTCGCGAC | 0.379 |
| ACTCCGAG | 0.357 |
| GCTCCTCA | -0.363 |
| GGTCACAC | 0.0719 |
| GAATGCAC | 0.109 |
| ATCTGTAC | 0.0611 |
| GCGCGCAA | 0.3 |
| CAACCGCC | -0.102 |
| CACAGACA | 0.0563 |
| ACATAGCT | -0.216 |
| GTCACGCA | 0.0821 |
| AGAGCACG | 0.00968 |
| AGAGTCGG | 0.329 |
| ACCCATGG | 0.211 |
| CATGAGTA | 0.225 |
| AACAGACC | 0.0701 |
| AACGCTAC | -0.205 |
| ACGACTCG | 0.327 |
| ACAACGCT | 0.0591 |
| AGGCAAAG | -0.192 |
